From PubChem BioAssay (Tox21)
Inconclusive results are not listed. A call without a number means that no potency is given here. Values without a mark were called inactive. The source made the active and inactive calls. The call rests on the fitted dose curve.

Assay: p53 small molecule agonists, cell-based qHTS assay with human liver microsomes (AID 1963577);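 further: p53 response element beta-lactamase reporter cells with liver microsomes plus NADPH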
Settings: HCT-116 p53RE-bla with human liver microsomes, ratio, 16 h; series mostly up to 66 µM; activation: at the top concentration
Excerpt: National Center for Advancing Translational Sciences [NCATS]
Division of Preclinical Innovation [DPI]
U.S. Environmental Protection Agency [EPA]
National Institutes of Environmental Health Sciences [NIEHS]
National Toxicology Program [NTP]
U.S. Food and Drug Administration [FDA]
p53, a tumor suppressor protein, is activated following cellular insult, including DNA damage and other cellular stresses. The activation of p53 regulates cell fate by inducing DNA repair, cell cycle arrest, apoptosis, or cellular senescence. The activation of p53, therefore, is a good indicator of DNA damage and other cellular stresses. […] The activation of the reporter gene under culture conditions can be detected by fluorescence intensity.
Tox21 Assay Protocol Summary:
The p53RE-bla cells were dispensed at 4,000cells/3ul/well in 1536-well black-clear bottom plates. After the assay plates were incubated at 37 C, 5% CO2 incubator for 5 hours, 23 nL of compounds dissolved in DMSO, positive controls or DMSO only was transferred to the assay plate. Following compound addition, 3 uL of human liver microsomes (XenoTech, Kansas City, KS) at final concentration of 0.5 mg/mL and 1uL of Beta-Nicotinamide adenine dinucleotide 2-phosphate (NADPH) at final concentration of 0.5 mg/mL were transferred to the assay plate. The plates were incubated at 37 C for 16 hours. 1 uL of LiveBLAzer detection mixture was added to each well and the plates were incubated at room temperature in the dark for 2 h.

Row | Compound | Potency | activation [%]
1 | C=C[Si](OCCOC)(OCCOC)OCCOC | inactive | –
2 | c1ccc2[nH]ccc2c1 | inactive | –
3 | CC1(C)C(=O)N(Cl)C(=O)N1Cl | inactive | –
4 | C=CC(C)(CCC=C(C)C)OC(C)=O (stereo not given) | inactive | –
5 | c1ccc2cc(Nc3ccc(Nc4ccc5ccccc5c4)cc3)ccc2c1 | – | 0.129
6 | CCc1cccc(C)c1N | inactive | –
7 | COc1ccc(C)cc1N | inactive | –
8 | NC(=O)c1cccnc1 | inactive | –
9 | Cc1ccc([N+](=O)[O-])cc1S(=O)(=O)O | inactive | –
10 | CCCCC(CC)COC(=O)CCCCC(=O)OCC(CC)CCCC (stereo not given) | – | 2.89
11 | Nc1ccc(S(=O)(=O)Nc2cnc3ccccc3n2)cc1 | inactive | –
12 | C/C=C(C)/C=C/C=C(C)C | inactive | –
13 | Clc1cc(Cl)c(Cl)cc1Cl | inactive | –
14 | O=C(OCc1ccccc1)c1ccccc1O | inactive | –
15 | Cc1ccc(C)c(C)c1 | inactive | –
16 | COC(=O)c1ccccc1O | inactive | –
17 | O=C(O)CCCCCCCC(=O)O | inactive | –
18 | S=c1nc[nH]c2nc[nH]c12 | inactive | –
19 | CCC(C)C=O (stereo not given) | inactive | –
20 | O=C(O)CCCC(=O)O | – | -0.0319

Row | Compound | Potency | activation [%]
21 | COC(=O)c1ccc(C)cc1 | – | 2.96
22 | CCCCC(=O)O | inactive | –
23 | COCc1c(C(C)C)nc(C(C)C)c(/C=C/[C@@H](O)C[C@@H](O)CC(=O)O)c1-c1ccc(F)cc1 | inactive | –
24 | COc1ccc(CCC(C)=O)cc1 | inactive | –
25 | NC(=O)NC(N)=O | inactive | –
26 | C[Si](O[Si](C)(C)C)O[Si](C)(C)C | inactive | –
27 | CN(C)C(=O)Nc1ccc(Cl)c(Cl)c1 | inactive | –
28 | CC(=O)c1nccs1 | inactive | –
29 | CNC[C@H](O)c1ccc(O)c(O)c1 | inactive | –
30 | OC(Cn1cncn1)(Cn1cncn1)c1ccc(F)cc1F | inactive | –
31 | CC(=O)c1ccc(O)cc1 | inactive | –
32 | CCCCCCCCCCC=CC1CC(=O)OC1=O (stereo not given) | inactive | –
33 | CC1(C)OC(=O)NC1=O | inactive | –
34 | CCCCCCCCCCCO | – | -2.6
35 | c1ccc(Nc2ccccc2)cc1 | – | -0.289
36 | COc1ccccc1OCC(O)CO (stereo not given) | inactive | –
37 | Brc1cc(Oc2cc(Br)c(Br)c(Br)c2Br)c(Br)c(Br)c1Br | inactive | –
38 | O=S1(=O)CC=CC1 | inactive | –
39 | C=CC(=O)OCCCC | – | -4.76
40 | O=C(CC(C(=O)OC1CCCCC1)S(=O)(=O)O)OC1CCCCC1 (stereo not given) | – | 1.31
